# Data as given in PubChem BioAssay (NCATS).
# Values joined by “and” are separate entries in the source; they are usually repeats but may differ in a detail not shown here. Equal values may be shown once. Results filed as inconclusive are left out. Active and inactive are the calls of the source. The call rests on the fitted dose curve.
# Experiment: Cytotoxicity counterscreen for inhibitors of SARS-CoV-2 cell entry (AID 1645845); further: nearly all actives have a fitted effect of over 50% in size; further: potency means the concentration at half of the fitted maximal effect; on activity change, negative = cytotoxicity: on the % scale 0 is the no-effect control and ±100 the full control effect
# Details: cell viability (SARS-CoV-2 entry assay cells); series mostly up to 57.1 µM; activity change, negative = cytotoxicity: at the top concentration
# In short: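 Expi293F/hACE2 cells seeded overnight; cpd pin-transferred in DMSO, 1 h preincubation, + media, 48 h 37 C 5% CO2; ATPLite 1step luminescence; normalized to cells and no cells.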
SMILES,Potency,"activity change, negative = cytotoxicity",outcome
Clc1ccc(C(c2ccccc2Cl)C(Cl)Cl)cc1 (stereo not drawn),inactive,–,–
CS(=O)(=O)CCNCc1ccc(-c2ccc3ncnc(Nc4ccc(OCc5cccc(F)c5)c(Cl)c4)c3c2)o1,inactive,–,–
C#C[C@]1(O)CC[C@H]2[C@@H]3CCC4=Cc5oncc5C[C@]4(C)[C@H]3CC[C@@]21C,–,-20.5% (inactive),–
Cc1[nH]cnc1CN1CCc2c(c3ccccc3n2C)C1=O,–,–,inactive
CN1CCN(C2=Nc3ccccc3Oc3ccc(Cl)cc32)CC1,–,–,inactive
COC(=O)C1=C(C)NC(C)=C(C(=O)OCCN(C)Cc2ccccc2)C1c1cccc([N+](=O)[O-])c1 (stereo not drawn),–,-5.32% (inactive),–
CC(C)(C)C(=O)OCOP(=O)(COCCn1cnc2c(N)ncnc21)OCOC(=O)C(C)(C)C,inactive,–,–
CCC(=O)O[C@H]1[C@H](O[C@@H]2[C@@H](C)[C@H](O[C@H]3C[C@@](C)(OC)[C@@H](O)[C@H](C)O3)[C@@H](C)C(=O)O[C@H](CC)[C@@](C)(O)[C@H](O)[C@@H](C)C(=O)[C@H](C)C[C@@]2(C)O)O[C@H](C)C[C@@H]1N(C)C,–,2.05% (inactive),–
C[n+]1ccccc1/C=N/O,–,-3.64% (inactive),–
CCCCOCCOCCOCc1cc2c(cc1CCC)OCO2,–,1.96% (inactive),–
CC(=O)O[C@]1(C(C)=O)CC[C@H]2[C@@H]3C=C(Cl)C4=CC(=O)[C@@H]5C[C@@H]5[C@]4(C)[C@H]3CC[C@@]21C,–,–,inactive
Cc1cn([C@H]2C=C[C@@H](CO)O2)c(=O)[nH]c1=O,–,-6.87% (inactive),–
CC(=O)[C@]1(O)Cc2c(O)c3c(c(O)c2[C@@H](O[C@H]2C[C@H](N)[C@H](O)[C@H](C)O2)C1)C(=O)c1ccccc1C3=O,–,-41.2% (inactive),–
O=C(O)COCCN1CCN(C(c2ccccc2)c2ccc(Cl)cc2)CC1 (stereo not drawn),–,–,inactive
CN(C)CCOC(c1ccc(Cl)cc1)c1ccccn1 (stereo not drawn),–,-25.7% (inactive),–
O=C1Cc2cc(CCN3CCN(c4nsc5ccccc45)CC3)c(Cl)cc2N1,–,–,inactive
CN(C)CCCN1c2ccccc2Sc2ccc(Cl)cc21,–,-13.6% (inactive),–
C[C@@H]1C[C@H]2[C@@H]3CCC4=CC(=O)C=C[C@]4(C)[C@@]3(F)[C@@H](O)C[C@]2(C)[C@@]1(O)C(=O)CO,inactive,–,–
C=CC(=O)Nc1cc2c(Nc3ccc(F)c(Cl)c3)ncnc2cc1OCCCN1CCOCC1,35.5 µM (active),–,–
CN1CCN(C(c2ccccc2)c2ccccc2)CC1,–,–,inactive
Cc1nc2n(c(=O)c1CCN1CCC(c3noc4cc(F)ccc34)CC1)CCC[C@H]2O,–,–,inactive [at 27.1 µM]
Nc1nc2c(ncn2COC(CO)CO)c(=O)[nH]1,inactive,–,–
CN(C)C(=O)C(CCN1CCC(O)(c2ccc(Cl)cc2)CC1)(c1ccccc1)c1ccccc1,–,-25.1% (inactive),–
CCc1nc(N)nc(N)c1-c1ccc(Cl)cc1,14.1 µM (active),–,–
CC1(C)NC(=O)N(c2ccc([N+](=O)[O-])c(C(F)(F)F)c2)C1=O,inactive,–,–
COC1=CC(=O)C[C@@H](C)[C@]12Oc1c(Cl)c(OC)cc(OC)c1C2=O,–,-20.7% (inactive),–

# Experiment: Primary qHTS to identify inhibitors of SARS-CoV-2 cell entry (AID 1645846); further: nearly all actives have a fitted effect of over 45% in size
# Details: SARS-CoV-2 pseudovirus cell entry assay, luminescence; activity change, negative = inhibition: at 57.1 µM (top of the series) unless noted; series mostly up to 57.1 µM
# In short: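 Data are normalized to wells receiving SARS-CoV-2-S pseudoparticles and those given bald particles. Entry signal was luciferase luminescence in stable hACE2 Expi293F cells, 48 hr post-infection, after 1 hr compound pretreatment.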
SMILES,"activity change, negative = inhibition",outcome,Potency
CC(C)C1CCC(C(=O)N[C@H](Cc2ccccc2)C(=O)O)CC1 (stereo partly drawn),2.32% and -12.7%,–,–
CNC1(C)C2CCC(C2)C1(C)C (stereo not drawn),–,inactive,–
Clc1ccc(C(c2ccccc2Cl)C(Cl)Cl)cc1 (stereo not drawn),-40.6%,–,–
CC(C)(C)C(=O)OCOP(=O)(COCCn1cnc2c(N)ncnc21)OCOC(=O)C(C)(C)C,-90.1%,–,–
C[n+]1ccccc1/C=N/O,–,inactive,–
CCCCOCCOCCOCc1cc2c(cc1CCC)OCO2,-2.81%,–,–
Cc1cn([C@H]2C=C[C@@H](CO)O2)c(=O)[nH]c1=O,-21.1%,–,–
CC(=O)[C@]1(O)Cc2c(O)c3c(c(O)c2[C@@H](O[C@H]2C[C@H](N)[C@H](O)[C@H](C)O2)C1)C(=O)c1ccccc1C3=O,-91.2% and -93.3%,–,–
O=C(O)COCCN1CCN(C(c2ccccc2)c2ccc(Cl)cc2)CC1 (stereo not drawn),-14.4%,–,–
C[C@@H]1C[C@H]2[C@@H]3CCC4=CC(=O)C=C[C@]4(C)[C@@]3(F)[C@@H](O)C[C@]2(C)[C@@]1(O)C(=O)CO,–,–,inactive
Nc1nc2c(ncn2COC(CO)CO)c(=O)[nH]1,-11.4% and -3.55%,–,–
CC1(C)NC(=O)N(c2ccc([N+](=O)[O-])c(C(F)(F)F)c2)C1=O,-23.9%,–,–
